The panel holds about 83,000 compounds, 20% with a hit somewhere; the sample as a whole holds those more often.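 Cells were grown in 96-well plates and exposed to the test compound at a single concentration for 48 hours; results are reported as percent growth, with values below 10 considered active.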 Active and inactive are the calls of the source.

The assay relates to SF-539 CNS. Description: NCI-60 one-dose screen, 48 h (100 = growth as untreated, 0 = no growth, -100 = all killed). As to conditions: 10 µM unless noted.
For the compound `COc1cc2c(c(OC)c1)C1c3cc(OC)ccc3NC(=O)N1CC2` (stereo not drawn), the growth is 85.1% (inactive).

As to `COc1ccc(C=C2c3ccccc3-c3ccccc32)cc1`, the growth is 43.7% (inactive).

With `O=S(=O)(c1ccc(N/N=C\c2ccccc2Cl)cc1)c1ccc(N/N=C/c2ccccc2Cl)cc1`, the growth is 89.7% (inactive).

In the case of `CSc1nc(N)c(N=Nc2ccc(S(=O)(=O)Nc3nnc(C)s3)cc2)c(=O)[nH]1`, the growth was 109% (inactive).

Regarding `C=C(C)[C@@H]1CC[C@]2(C)[C@H](CC=C3[C@@H]4[C@@H](C)[C@H](C)CC[C@]4(C(N)=O)CC[C@]32C)[C@@]1(C)CCC#N`, the growth is -63.1% [100 µM] (active).

`CCOC(=O)CC(c1ccccc1)C(C#N)c1ccccc1` (stereo not drawn): the growth was 109% (inactive).

`Clc1ccc(/C=N/Nc2nc3ccccc3s2)c(Cl)c1`: the growth was 100% (inactive).

In the case of `CC1(C)CC[C@]2(C(=O)O)CC[C@]3(C)[C@H](CC[C@@H]4[C@@]5(C)CCC(=O)C(C)(C)[C@@H]5CC[C@]43C)[C@H]2[C@H]1OC(=O)C(F)(F)F`, the growth is -86% [100 µM] (active).
